RBX1-CUL1 inh – inhibitors of human ROC1-CUL1 ubiquitin ligase activity; E3 ubiquitin-protein ligase RBX1 (Homo sapiens) + Cullin-1 (Homo sapiens), P62877+Q13616; in vitro K48 di-Ub FRET, acceptor:donor ratio, 45 min; inhibition, % at 10 µM; 140,000 tested, 0.6% active; AID 1347404, 2020; in the data active = inhibition above about 25%
Target sequence (P62877 whole entry, looked up): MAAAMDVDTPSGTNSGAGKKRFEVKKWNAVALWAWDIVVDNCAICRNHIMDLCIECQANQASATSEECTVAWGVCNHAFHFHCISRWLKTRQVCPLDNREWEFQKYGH
Target sequence (Q13616 whole entry, looked up): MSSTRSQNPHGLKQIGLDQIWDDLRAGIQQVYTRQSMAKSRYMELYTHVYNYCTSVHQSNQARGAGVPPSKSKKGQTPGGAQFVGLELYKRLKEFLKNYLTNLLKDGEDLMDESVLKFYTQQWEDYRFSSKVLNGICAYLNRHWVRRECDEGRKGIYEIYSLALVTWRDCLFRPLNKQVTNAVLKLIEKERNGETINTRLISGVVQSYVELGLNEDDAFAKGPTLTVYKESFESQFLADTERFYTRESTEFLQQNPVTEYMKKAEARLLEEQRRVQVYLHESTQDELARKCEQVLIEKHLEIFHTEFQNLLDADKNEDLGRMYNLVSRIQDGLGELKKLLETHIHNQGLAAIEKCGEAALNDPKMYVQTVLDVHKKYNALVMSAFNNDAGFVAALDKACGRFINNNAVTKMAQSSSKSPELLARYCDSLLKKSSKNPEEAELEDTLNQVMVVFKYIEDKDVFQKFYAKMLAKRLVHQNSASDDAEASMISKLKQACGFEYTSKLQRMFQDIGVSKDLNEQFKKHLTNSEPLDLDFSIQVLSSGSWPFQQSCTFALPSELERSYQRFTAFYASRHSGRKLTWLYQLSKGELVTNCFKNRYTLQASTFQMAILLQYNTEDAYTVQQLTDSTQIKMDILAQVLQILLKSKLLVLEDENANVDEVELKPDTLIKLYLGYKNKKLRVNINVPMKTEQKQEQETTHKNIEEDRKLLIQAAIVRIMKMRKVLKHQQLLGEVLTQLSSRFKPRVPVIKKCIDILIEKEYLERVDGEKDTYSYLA
The depositor's hits bear a star. Many of the other results were omitted from the sample, so hits are more common in it than they were.

SMILES	RBX1-CUL1 inh
COC(=O)c1ccc(/C=C/C(=O)c2ccc3c(c2)OCCO3)cc1	-1.1
COC(=O)c1c(OCCCc2ccccc2)cc(=O)n2c1CCN(C(=O)c1ccc(F)cc1F)CC2	-2.0
Cc1ccc(-n2nnnc2-c2cnc(N3CCCC3)nc2-c2cccs2)cc1	-1.6
CCCC(=O)N1CCN(Cc2cccc(F)c2)CC1	-1.9
CN(C)c1cccc(C(=O)N2CCC(N3CCC(C(=O)NC4CC4)CC3)CC2)c1	11.1
CCOC(=O)c1c2c(n(Cc3ccccc3)c1CNC(C)C)C(=O)C(=O)c1ccccc1-2	103.4*
O=C1NN(c2ccccc2)C(=O)/C1=C/c1ccccc1OCCCOc1ccccc1	9.5
CC1=NN(c2ccc(C(=O)O)cc2)C(=O)/C1=C/c1cc(Br)ccc1OCc1ccccc1	-1.0
CCOC(=O)C1=C(c2ccccc2)N=c2s/c(=C/c3ccccc3O)c(=O)n2C1c1ccc2c(c1)OCO2 (configuration not stated)	0.2
COc1cc(CO)cc(Br)c1OCC(=O)O	-0.7
O=C1NN(c2ccc(Cl)c(Cl)c2)C(=O)/C1=C/c1cc2c(cc1[N+](=O)[O-])OCO2	64.0*
CCCSC1=NOC2=NC(c3ccc4ccccc4c3)Nc3ccccc3C2=N1 (configuration not stated)	-5.2
COc1ccc(C(=O)C2C(=O)C(=O)N(CCCN(C)C)C2c2ccc(C)cc2)cc1OC (configuration not stated)	-7.7
Cn1c(COc2ccc(C3CCCCC3)cc2)nn(CN2CCCCC2)c1=S	0.4
COc1ccc(C(=O)OCC(=O)c2ccc(OC(=O)c3ccccc3)cc2)cc1	6.0
COc1ccc(CC(=O)Nc2cc3c(cc2C(C)=O)OCO3)cc1OC	-2.7
COc1ccc(CNC2CCCCCC2)cc1OCC(O)CN1CCCC1 (configuration not stated)	3.7
Cc1cccc(OCC(=O)NNC(=O)CCCCC(=O)NNC(=O)COc2cccc(C)c2)c1	1.7
CCc1ocnc1C(=O)NCc1cccnc1-n1cnc2ccccc21	-12.2
CC(C)C(NC(=O)c1ccco1)C(=O)NC1CCCCC1 (configuration not stated)	-1.6
COC(=O)c1cc(NC(=O)Cc2cccs2)cc(C(=O)OC)c1	56.2*
CC(C)(C)c1ccc(SCC(=O)NC2=NN(c3ccccc3)C(=O)C2)cc1	-4.0
CCOc1ccc(C(=O)Cn2cc(Cl)ccc2=N)cc1[N+](=O)[O-]	-3.9
CC(=O)CSc1nnc(-c2cnn(-c3ccccc3)c2N)n1-c1ccccc1	-7.5
O=C1NN(c2ccc(I)cc2)C(=O)/C1=C\c1cccs1	3.6
SMILES	RBX1-CUL1 inh
COc1ccccc1CN1C(=O)O[C@@H]2CN(CCCn3cccn3)C[C@@H]21	-2.9
O=[N+]([O-])c1cc(C=Nc2c(Cl)cc(Cl)c(N=Cc3cc([N+](=O)[O-])c(O)cc3O)c2Cl)c(O)cc1O	107.6*
Nc1ccnc2ncccc12	9.1
O=C(CN1CCCCC1)N1CCn2c3c(c4cc(C5CCCCC5)ccc42)CCCC31 (configuration not stated)	1.2
CC(=O)c1coc2c1C(=O)c1ccccc1C2=O	33.8*
O=C(N/N=C/c1ccccc1O)c1ncc(-c2ccccc2)o1	-5.5
COc1ccc(/C=C2\C(=O)NN(c3ccc(Cl)cc3)C2=O)cc1OC	18.6
C#CCOc1ccc(/C=C2\C(=O)N(c3cccc(F)c3)N=C2C)cc1OC	31.3*
CC(C)(C)c1cc(Br)ccc1OCC(=O)Nc1ccccc1	0.1
CC(=O)c1cc2c3c(c1)C1C=CCC1C(c1ccc([N+](=O)[O-])cc1)N3CC1CC=CC21 (configuration not stated)	-1.8
CCN(CC)C1OC(=O)c2cccc3cccc1c23 (configuration not stated)	-0.3
CC1=NN(c2ccc(C)cc2)C(=O)/C1=C\c1cccnc1	82.0*
Nc1nc2cc3nsnc3cc2s1	0.0
O=C1c2ccccc2C(=O)N1CSC(=S)N/N=C/c1ccccc1Cl	1.6
CCOC(=O)c1nn(-c2ccccc2C(=O)O)c(=O)c2c(N)sc(Br)c12	33.2*
O=C1NN(c2cccc(Cl)c2)C(=O)/C1=C/c1ccc(Br)cc1	60.2*
Cc1cccc2cc(C3c4ccc5ccccc5c4OC(=N)C3C#N)c(Cl)nc12 (configuration not stated)	-7.5
O=C1NN(c2ccccc2)C(=O)/C1=C/c1cc(Br)ccc1OCc1ccc(Cl)c(Cl)c1	72.3*
COCCO[C@H]1[C@H](NC(=O)C(C)C)c2ccccc2C12CCN(C(=O)c1cccc(C)c1C)CC2	-8.9
Cc1cc(C)cc(-n2c(C)c(C)n3c4c(=O)n(C)c(=O)n(C)c4nc23)c1	4.1
Cc1c(Sc2c(C)n(C)n(-c3ccccc3)c2=O)c(=O)n(-c2ccccc2)n1C	2.2
O=[N+]([O-])c1ccc(O)c(C=Nc2cc(Cl)cc(Cl)c2)c1	-4.8
COc1cc(-c2c(F)c(F)c(F)c(F)c2F)nc(N)n1	34.6*
O=C(C1=NOC2(C(=O)c3ccccc3C2=O)C1c1ccccc1)c1ccccc1 (configuration not stated)	5.2
